Source: PubChem BioAssay (Tox21)
Records with an inconclusive call do not appear. Active and inactive are the calls of the source. Unless noted, calls follow the shape of the full dose curve.

Legend:
[1] = qHTS assay to identify small molecule antagonists of the sonic hedgehog signaling (Shh) pathway (AID 1259369); also: nearly all actives have a fitted effect of over 45% in size; also: potency is read from the fitted curve at half-maximal effect
Procedure, shortened: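 Stable Gli1-Luc reporter NIH/3T3 clone; quantitative HTS in stimulated mode with conditioned medium. Luminescence measured after 24hr compound treatment at 37 C.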

[2] = target: Estrogen receptor beta (Homo sapiens) (UniProt Q92731); assay: qHTS assay to identify small molecule agonists of the estrogen receptor beta (ER-beta) signaling pathway (AID 1259377; active = well fitted activation curve with a large enough effect in the signal ratio in the repeat runs, not every such curve was filed as active; the % refers to the signal ratio)
Chain of Estrogen receptor beta (Homo sapiens) (Q92731 whole entry, looked up, the tested form may be a part): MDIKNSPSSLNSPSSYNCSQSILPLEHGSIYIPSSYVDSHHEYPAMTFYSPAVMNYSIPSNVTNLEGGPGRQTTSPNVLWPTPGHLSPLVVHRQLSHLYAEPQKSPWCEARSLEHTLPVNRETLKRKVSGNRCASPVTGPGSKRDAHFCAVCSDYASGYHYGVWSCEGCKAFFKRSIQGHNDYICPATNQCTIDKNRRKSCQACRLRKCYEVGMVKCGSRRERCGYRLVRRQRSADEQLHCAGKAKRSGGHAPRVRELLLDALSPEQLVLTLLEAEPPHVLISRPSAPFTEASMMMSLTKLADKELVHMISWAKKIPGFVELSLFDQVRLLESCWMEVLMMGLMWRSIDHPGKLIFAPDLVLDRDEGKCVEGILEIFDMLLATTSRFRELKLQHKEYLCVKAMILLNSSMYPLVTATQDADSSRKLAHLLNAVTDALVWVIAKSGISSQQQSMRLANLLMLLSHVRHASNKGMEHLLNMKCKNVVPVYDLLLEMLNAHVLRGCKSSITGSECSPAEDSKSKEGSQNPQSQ
Procedure, shortened: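 Agonist mode cell assay in GripTite HEK293T cells expressing an ER-beta fusion that drives beta-lactamase from an Upstream Activator Sequence; 16 hr compound exposure at 37C, then 2 h LiveBLAzer B/G FRET substrate at room temperature, fluorescence read-out.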

[3] = target: Estrogen receptor beta (Homo sapiens) (UniProt Q92731); assay: qHTS assay to identify small molecule antagonists of the estrogen receptor beta (ER-beta) signaling pathway (AID 1259378; active = well fitted inhibition curve with a large enough effect in the signal ratio in the repeat runs, not every such curve was filed as active; the % refers to the signal ratio; also: potency is read from the fitted curve at half-maximal effect)
Procedure, shortened: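 Antagonist mode: compounds added to beta-lactamase reporter HEK293T ER-beta-UAS cells stimulated with E2 (1nM final), 16 hr at 37C. LiveBLAzer B/G FRET substrate, 2 hours room temperature, fluorescence read-out.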

[4] = qHTS assay to identify small molecule agonists of the androgen receptor (AR) signaling pathway in the presence of an antagonist - cell viability counter screen (AID 1259379; active = well fitted curve in the direction sought with a large enough effect in the repeat runs; an effect the other way counts as inactive or inconclusive; also: nearly all actives have a fitted effect of over 25% in size; also: potency is read from the fitted curve at half-maximal effect)
Procedure, shortened: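 Nilutamide-containing (3.0uM final) MDA-kb2 cultures, 3,000 cells/well, were treated with compounds across 15 concentrations. After 16 hr at 37C with no CO2, cell viability was determined by CellTiter-Fluor fluorescence in the luciferase assay wells.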

[5] = target: Androgen receptor (Homo sapiens) (UniProt P10275); assay: qHTS assay to identify small molecule agonists of the androgen receptor (AR) signaling pathway in the presence of an antagonist (AID 1259381); also: nearly all actives have a fitted effect of over 15% in size
Chain of Androgen receptor (Homo sapiens) (P10275 whole entry, looked up): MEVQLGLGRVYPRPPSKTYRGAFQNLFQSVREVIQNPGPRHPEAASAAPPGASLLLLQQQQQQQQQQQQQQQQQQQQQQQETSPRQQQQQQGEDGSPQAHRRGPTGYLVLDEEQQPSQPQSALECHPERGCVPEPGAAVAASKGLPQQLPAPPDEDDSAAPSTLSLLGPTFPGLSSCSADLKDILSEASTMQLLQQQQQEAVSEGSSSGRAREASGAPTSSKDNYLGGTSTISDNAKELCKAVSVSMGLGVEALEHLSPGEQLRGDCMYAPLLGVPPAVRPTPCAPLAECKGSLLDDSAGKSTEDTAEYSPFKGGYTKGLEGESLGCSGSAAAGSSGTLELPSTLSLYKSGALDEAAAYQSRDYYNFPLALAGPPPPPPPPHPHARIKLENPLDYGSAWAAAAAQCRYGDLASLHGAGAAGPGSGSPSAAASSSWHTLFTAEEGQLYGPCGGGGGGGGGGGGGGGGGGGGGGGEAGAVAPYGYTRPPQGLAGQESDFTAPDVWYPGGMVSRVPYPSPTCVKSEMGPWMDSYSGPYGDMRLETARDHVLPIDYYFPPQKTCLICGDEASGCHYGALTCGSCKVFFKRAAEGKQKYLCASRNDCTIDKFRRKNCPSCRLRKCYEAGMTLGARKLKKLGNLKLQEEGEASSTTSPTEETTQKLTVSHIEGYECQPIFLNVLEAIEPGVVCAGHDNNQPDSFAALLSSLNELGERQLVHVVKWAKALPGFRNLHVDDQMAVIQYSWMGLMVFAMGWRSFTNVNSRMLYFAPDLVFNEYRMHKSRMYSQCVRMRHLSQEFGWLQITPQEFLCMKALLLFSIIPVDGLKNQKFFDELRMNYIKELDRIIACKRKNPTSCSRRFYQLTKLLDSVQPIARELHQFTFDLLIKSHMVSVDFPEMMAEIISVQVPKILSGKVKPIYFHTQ
Procedure, shortened: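 Reporter-gene luminescence from MDA-kb2 cells exposed 16hr at 37C (0% CO2) to 15-point compound titrations with 3.0uM final nilutamide as AR antagonist.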

[6] = qHTS assay to identify small molecule antagonists of the estrogen receptor beta (ER-beta) signaling pathway - cell viability counter screen (AID 1259382; active = well fitted curve in the direction sought with a large enough effect in the repeat runs; an effect the other way counts as inactive or inconclusive;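 also: HEK293T cells carrying ER-beta-UAS-bla reporter stimulated with estradiol; series mostly up to about 92 µM; nearly all actives have a fitted effect of over 55% in size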)
Procedure, shortened: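 Viability is scored by CellTiter-Glo luminescence (30 min, room temperature) in ER-beta-UAS-bla HEK293T wells already read for reporter fluorescence. Compound exposure lasts 16 hr at 37C alongside 1nM 17-beta-estradiol in charcoal-stripped serum medium.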

[7] = target: Estrogen receptor (Homo sapiens) (UniProt P03372); assay: qHTS assay to identify small molecule agonists of the estrogen receptor alpha (ER-alpha) signaling pathway in the presence of an antagonist (AID 1259383); also: top concentration of the series differs between compounds; nearly all actives have a fitted effect of over 15% in size
Chain of Estrogen receptor (Homo sapiens) (P03372 whole entry, looked up): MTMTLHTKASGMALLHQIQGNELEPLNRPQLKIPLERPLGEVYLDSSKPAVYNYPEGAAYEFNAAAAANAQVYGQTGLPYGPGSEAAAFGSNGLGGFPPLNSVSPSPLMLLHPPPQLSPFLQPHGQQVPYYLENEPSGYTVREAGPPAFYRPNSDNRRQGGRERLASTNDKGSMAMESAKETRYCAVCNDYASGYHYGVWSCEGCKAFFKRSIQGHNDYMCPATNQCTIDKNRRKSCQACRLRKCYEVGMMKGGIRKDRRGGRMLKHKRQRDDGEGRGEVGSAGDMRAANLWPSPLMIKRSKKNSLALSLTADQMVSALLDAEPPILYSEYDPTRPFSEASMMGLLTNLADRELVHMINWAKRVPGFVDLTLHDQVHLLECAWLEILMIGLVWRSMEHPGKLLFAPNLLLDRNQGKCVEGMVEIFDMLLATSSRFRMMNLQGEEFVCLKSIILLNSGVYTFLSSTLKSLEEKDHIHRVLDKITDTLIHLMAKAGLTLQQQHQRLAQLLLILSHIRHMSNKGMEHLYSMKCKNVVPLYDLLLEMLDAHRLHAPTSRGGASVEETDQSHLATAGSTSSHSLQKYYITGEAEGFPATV
Procedure, shortened: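 Readout was ERE-driven luciferase luminescence in VM7Luc4E2 cells, which express full-length ER-alpha endogenously. Compounds were tested at 15 concentrations for 22hr alongside 10.0nM ICI-182,780 (final concentration).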

[8] = target: Thyrotropin receptor (Homo sapiens) (UniProt P16473); assay: qHTS assay to identify small molecule antagonists of the thyroid stimulating hormone receptor (TSHR) signaling pathway (AID 1259385); also: nearly all actives have a fitted effect of over 20% in size; also: potency is read from the fitted curve at half-maximal effect
Chain of Thyrotropin receptor (Homo sapiens) (P16473 whole entry, looked up): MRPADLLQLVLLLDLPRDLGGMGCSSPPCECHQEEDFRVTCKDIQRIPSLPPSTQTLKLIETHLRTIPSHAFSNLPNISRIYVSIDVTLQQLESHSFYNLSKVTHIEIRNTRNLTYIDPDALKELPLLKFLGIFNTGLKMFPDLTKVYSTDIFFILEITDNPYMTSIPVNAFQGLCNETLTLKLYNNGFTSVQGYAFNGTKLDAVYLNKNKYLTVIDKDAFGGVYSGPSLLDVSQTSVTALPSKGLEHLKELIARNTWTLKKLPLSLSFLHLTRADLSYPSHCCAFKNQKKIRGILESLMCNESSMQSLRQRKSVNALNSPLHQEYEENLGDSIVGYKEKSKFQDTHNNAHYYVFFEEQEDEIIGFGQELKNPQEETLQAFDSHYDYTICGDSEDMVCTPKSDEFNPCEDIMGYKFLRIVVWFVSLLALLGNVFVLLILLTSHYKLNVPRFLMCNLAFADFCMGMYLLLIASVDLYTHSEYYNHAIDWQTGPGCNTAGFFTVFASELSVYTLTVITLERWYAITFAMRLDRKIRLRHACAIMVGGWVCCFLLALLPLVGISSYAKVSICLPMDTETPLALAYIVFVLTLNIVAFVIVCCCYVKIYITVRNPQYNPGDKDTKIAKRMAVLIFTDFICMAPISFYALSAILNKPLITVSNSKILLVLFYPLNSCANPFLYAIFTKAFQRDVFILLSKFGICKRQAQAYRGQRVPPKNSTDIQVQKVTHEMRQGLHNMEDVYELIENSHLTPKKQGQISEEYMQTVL
Procedure, shortened: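 Antagonist mode: compound-treated TSHR-expressing HEK293 cells were stimulated with 1.5 ng/mL TSH (final) in presence of Ro20-1724 for 30 min at RT. HTRF cAMP detection after 1 h; each compound tested at 15 concentrations, triplicate.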

[9] = qHTS assay to identify small molecule agonists of the estrogen receptor alpha (ER-alpha) signaling pathway in the presence of an antagonist - cell viability counter screen (AID 1259386; active = well fitted curve in the direction sought with a large enough effect in the repeat runs; an effect the other way counts as inactive or inconclusive;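 also: cells exposed to compounds for 22 h at 37 °C before the viability read; nearly all actives have a fitted effect of over 30% in size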; also: potency is read from the fitted curve at half-maximal effect)
Procedure, shortened: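 In this counter screen, compound effects on VM7Luc4E2 viability were tested in the presence of the antagonist ICI-182,780 at 10.0nM final. Compounds were dosed at 15 concentrations, exposure lasted 22hr, and the CellTiter-Fluor signal was read.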

[10] = target: Progesterone receptor (Homo sapiens) (UniProt P06401); assay: qHTS assay to identify small molecule agonists of the progesterone receptor (PR) signaling pathway (AID 1346784); also: nearly all actives have a fitted effect of over 30% in size
Chain of Progesterone receptor (Homo sapiens) (P06401 whole entry, looked up): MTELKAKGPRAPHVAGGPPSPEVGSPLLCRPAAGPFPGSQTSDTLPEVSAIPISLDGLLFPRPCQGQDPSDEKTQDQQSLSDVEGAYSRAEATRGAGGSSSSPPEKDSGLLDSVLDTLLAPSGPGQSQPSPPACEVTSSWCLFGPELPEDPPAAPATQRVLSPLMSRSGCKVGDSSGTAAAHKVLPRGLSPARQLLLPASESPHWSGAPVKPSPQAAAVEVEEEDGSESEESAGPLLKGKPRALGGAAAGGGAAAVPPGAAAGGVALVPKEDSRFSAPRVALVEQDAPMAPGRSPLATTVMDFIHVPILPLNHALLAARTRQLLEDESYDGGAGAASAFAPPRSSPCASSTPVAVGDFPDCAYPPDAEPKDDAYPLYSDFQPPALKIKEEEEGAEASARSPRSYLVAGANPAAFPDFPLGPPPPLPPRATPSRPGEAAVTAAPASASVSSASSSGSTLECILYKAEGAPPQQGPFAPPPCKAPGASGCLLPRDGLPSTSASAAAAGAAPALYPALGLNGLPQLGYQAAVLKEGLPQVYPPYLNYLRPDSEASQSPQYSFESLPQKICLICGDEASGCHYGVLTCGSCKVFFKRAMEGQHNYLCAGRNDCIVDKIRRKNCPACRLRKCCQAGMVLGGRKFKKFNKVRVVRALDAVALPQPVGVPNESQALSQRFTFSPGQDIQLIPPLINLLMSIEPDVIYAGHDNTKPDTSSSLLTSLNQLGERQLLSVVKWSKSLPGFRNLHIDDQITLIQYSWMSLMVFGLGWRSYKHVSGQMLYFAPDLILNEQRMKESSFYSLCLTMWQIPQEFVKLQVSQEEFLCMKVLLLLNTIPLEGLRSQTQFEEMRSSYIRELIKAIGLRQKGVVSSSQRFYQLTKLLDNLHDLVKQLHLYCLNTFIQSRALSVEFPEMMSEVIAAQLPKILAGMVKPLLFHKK
Procedure, shortened: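 Cells (PR-UAS-bla HEK 293T, GripTite) were plated in assay medium containing 2% charcoal-stripped FBS and incubated 6 hr. Test compounds in DMSO were added for 16 hr at 37C. FRET substrate was then loaded for 2 hr at room temperature before fluorescence reading.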

[11] = target: Progesterone receptor (Homo sapiens) (UniProt P06401); assay: qHTS assay to identify small molecule antagonists of the progesterone receptor (PR) signaling pathway (AID 1346795; active = well fitted inhibition curve with a large enough effect in the signal ratio in the repeat runs, not every such curve was filed as active; the % refers to the signal ratio; also: potency is read from the fitted curve at half-maximal effect)
Procedure, shortened: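 Antagonist mode: compounds tested against 1 nM (final) promegestone stimulation in HEK293T cells expressing PR-UAS-bla reporter, 16 hr at 37C, 5% CO2; beta-lactamase activity detected via B/G FRET substrate after 2 hr at room temperature.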

[12] = qHTS assay to identify small molecule antagonists of the progesterone receptor (PR) signaling pathway - cell viability counter screen (AID 1346798; active = well fitted curve in the direction sought with a large enough effect in the repeat runs; an effect the other way counts as inactive or inconclusive; also: series mostly up to about 92 µM; nearly all actives have a fitted effect of over 50% in size)
Procedure, shortened: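 Counter screen for cytotoxicity: viability of PR-UAS-bla HEK293T cells was measured with CellTiter-Glo luminescence following 16 hr compound exposure in the presence of R5020.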

[13] = qHTS assay to identify small molecule agonists of the progesterone receptor (PR) signaling pathway - cell viability counter screen (AID 1346799); also: nearly all actives have a fitted effect of over 45% in size
Procedure, shortened: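 Cells (PR-UAS-bla HEK293T) are plated at 3,000/well in 2% charcoal-stripped FBS medium, rested 6 hr, dosed and incubated 16 hr at 37C. CellTiter-Glo is then added and luminescence measured after 30 min at room temperature.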

[14] = qHTS assay to identify small molecule antagonists of the TGF-beta/Smad signaling pathway - cell viability counter screen (AID 1346824; active = well fitted curve in the direction sought with a large enough effect in the repeat runs; an effect the other way counts as inactive or inconclusive; also: nearly all actives have a fitted effect of over 50% in size)
Procedure, shortened: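 Cytotoxicity counter-screen run in the same wells as the beta-lactamase Smad reporter read: CellTiter-Glo luminescence after 30 min at room temperature. HEK 293T SBE-bla cells had 5 hr compound exposure at 37 C with TGF-beta1 (0.25 ng/mL stock).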

[15] = qHTS assay to identify small molecule agonists of the TGF-beta/Smad signaling pathway - cell viability counter screen (AID 1346829; active = well fitted curve in the direction sought with a large enough effect in the repeat runs; an effect the other way counts as inactive or inconclusive; also: top concentration of the series differs between compounds; nearly all actives have a fitted effect of over 45% in size)
Procedure, shortened: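 Tox21 qHTS format: SBE-bla HEK 293T cells treated with DMSO-dissolved compounds for 5 hr; CellTiter-Glo luminescence after 30 min at room temperature.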

[16] = qHTS assay to identify small molecule agonists of the TGF-beta/Smad signaling pathway (AID 1346859; active = well fitted activation curve with a large enough effect in the signal ratio in the repeat runs, not every such curve was filed as active; the % refers to the signal ratio; also: series mostly up to about 77 µM)
Procedure, shortened: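 Reporter line: HEK 293T with stably integrated SBE-controlled beta-lactamase. Compound exposure lasts 5 hr at 37 C and 5% CO2; substrate loading follows for 2 hr at room temperature, with emission read at 460 and 530 nm.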

[17] = target: Thyrotropin-releasing hormone receptor (Homo sapiens) (UniProt P34981); assay: qHTS assay to identify small molecule antagonists of the thyrotropin-releasing hormone receptor (TRHR) signaling pathway (AID 1346877; active = well fitted inhibition curve with a large enough effect in the repeat runs, not every such curve was filed as active; also: series mostly up to about 51 µM)
Chain of Thyrotropin-releasing hormone receptor (Homo sapiens) (P34981 whole entry, looked up): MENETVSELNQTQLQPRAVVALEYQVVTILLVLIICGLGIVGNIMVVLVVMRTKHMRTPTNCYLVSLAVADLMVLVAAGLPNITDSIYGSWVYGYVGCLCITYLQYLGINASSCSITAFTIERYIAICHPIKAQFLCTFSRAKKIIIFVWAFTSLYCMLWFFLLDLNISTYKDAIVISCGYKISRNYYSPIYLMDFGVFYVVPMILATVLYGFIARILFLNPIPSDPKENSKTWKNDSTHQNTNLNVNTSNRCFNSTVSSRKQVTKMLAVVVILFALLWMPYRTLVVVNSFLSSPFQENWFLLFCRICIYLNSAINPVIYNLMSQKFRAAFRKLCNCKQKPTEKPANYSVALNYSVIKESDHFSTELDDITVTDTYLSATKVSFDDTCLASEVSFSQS
Procedure, shortened: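 Kinetic fluorescence (3 min, 1 s resolution) following stimulation with TRH at 1 nM final; HEK293 cells bearing human TRHR; 5 min compound preincubation at RT; concentration-response over 15 points, triplicates.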

[18] = target: Thyrotropin-releasing hormone receptor (Homo sapiens) (UniProt P34981); assay: qHTS assay to identify small molecule agonists of the thyrotropin-releasing hormone receptor (TRHR) signaling pathway (AID 1346891); also: potency is read from the fitted curve at half-maximal effect;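 as to activation: HEK293 cells expressing TRHR with calcium dye readout; series mostly up to about 58 µM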
Procedure, shortened: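 Cells: TRHR-Hek293, seeded and incubated 18 h. Dye loading: 2 h at 37 °C. Compound added from DMSO stock by pin tool. Read-out: kinetic calcium fluorescence over 3 min.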

[19] = qHTS assay to identify small molecule agonists of the estrogen receptor beta (ER-beta) signaling pathway - cell viability counter screen (AID 1259380; active = well fitted curve in the direction sought with a large enough effect in the repeat runs; an effect the other way counts as inactive or inconclusive; also: nearly all actives have a fitted effect of over 30% in size)
Procedure, shortened: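 Steps: plate ER-beta-UAS-bla HEK293T cells, rest 6 hr; add compounds in DMSO; incubate 16 hr at 37C, 5% CO2; add FRET substrate 2 hr; add CellTiter-Glo, wait 30 min at room temperature; read luminescence.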

[20] = qHTS assay to identify small molecule agonists or antagonists of the thyroid stimulating hormone receptor (TSHR) signaling pathway - wild type cell line counter screen (AID 1259384)
Procedure, shortened: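 Counter screen in untransfected Hek293: compounds (15-point titration, triplicate) plus phosphodiesterase inhibitor Ro20-1724 added after 18 h plating; 30 min RT. Intracellular cAMP via competitive d2/cryptate immunoassay, 1 h incubation.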

Measured: Potency

N[C@H]1C(O)O[C@H](CO)[C@H](O)[C@@H]1O (stereo not given in full)
not listed: [19] | [20]
inactive: all other assays above

Cc1cccc(OCCOc2cccc(C)c2)c1
not listed: [5] | [10] | [11] | [12]
inactive: all other assays above

O=C(/C=C/c1ccc(O)c(O)c1)O[C@@H]1C[C@](O)(C(=O)O)C[C@@H](O)[C@H]1O
not listed: [5] | [7] | [8] | [9] | [10] | [20]
inactive: all other assays above

CC(=O)O[C@@H]1C(=O)O[C@@H]2[C@H]1OC(=O)[C@@H]2OC(C)=O
not listed: [5] | [10] | [19]
inactive: all other assays above

Nc1cnn([C@@H]2O[C@H](CO)[C@@H](O)[C@H]2O)c(=O)n1
active: [3] 27.3 µM | [11] 19.4 µM
not listed: [4] | [5]
inactive: all other assays above

CC(C)(C)c1cc(O)c(C(C)(C)C)cc1O
active: [1] 30.6 µM | [3] 30.6 µM | [8] 61.1 µM
not listed: [4] | [9] | [11] | [12] | [13] | [17] | [19]
inactive: all other assays above

CC1(C)[C@H]2CC[C@]1(C)[C@H](O)C2
not listed: [5] | [7]
inactive: all other assays above

Cc1ccc(C)o1
not listed: [5] | [6] | [7] | [9] | [12]
inactive: all other assays above

ClC(Cl)(Cl)c1ccc(C(Cl)(Cl)Cl)cc1
not listed: [5] | [8] | [10] | [12]
inactive: all other assays above

CCCCCCCCCCCCCCC1CO1 (stereo not given)
not listed: [5]
inactive: all other assays above

CC(C)(Oc1ccc(Cl)cc1)C(=O)OCCCOC(=O)C(C)(C)Oc1ccc(Cl)cc1
active: [8] 29.8 µM
not listed: [10] | [19]
inactive: all other assays above

CCCCCCCCCO
not listed: [5] | [6] | [10] | [12] | [13] | [19]
inactive: all other assays above

CC(=O)OC/C=C/c1ccccc1
not listed: [5] | [7] | [12]
inactive: all other assays above

CCN(CC)CCc1nc(-c2ccccc2)no1
not listed: [5] | [12]
inactive: all other assays above

CC(C)CCCCCCOC(=O)c1ccc(C(=O)OCCCCCCC(C)C)c(C(=O)OCCCCCCC(C)C)c1
not listed: [4] | [5] | [7]
inactive: all other assays above

CC[C@H](C)[C@H](N)C(=O)O
not listed: [5] | [6] | [20]
inactive: all other assays above

CCOc1ccc(NC(=O)CC(C)=O)cc1
not listed: [5] | [7] | [8] | [20]
inactive: all other assays above

CCCCCCOC(=O)CCC
not listed: [5] | [7]
inactive: all other assays above

Cn1c(NCCN(CCO)CCCc2ccc([N+](=O)[O-])cc2)cc(=O)n(C)c1=O
not listed: [4] | [5] | [7] | [10] | [11] | [12]
inactive: all other assays above

Cc1cccc(C(C)(C)C)c1O
not listed: [5] | [6] | [8] | [12] | [19] | [20]
inactive: all other assays above

Cc1cc(C)c(S(=O)(=O)O)cc1N=Nc1cc(S(=O)(=O)O)c2ccccc2c1O
active: [4] 27.3 µM | [9] 27.3 µM
not listed: [7]
inactive: all other assays above

CC(=O)NCCCS(=O)(=O)O
active: [18] 11.9 µM
not listed: [5] | [10] | [11] | [19]
inactive: all other assays above

CC(C)(C)c1ccc(OCC2CO2)cc1 (stereo not given)
not listed: [5] | [19]
inactive: all other assays above

CCOc1nc2cccc(C(=O)O)c2n1Cc1ccc(-c2ccccc2-c2nn[nH]n2)cc1
not listed: [6] | [9] | [12] | [17] | [18] | [19]
inactive: all other assays above

C=C(C)C(=O)OCCN(C)C
not listed: [5] | [6] | [8] | [10] | [12] | [20]
inactive: all other assays above

Cc1ccccn1
not listed: [4] | [5] | [7] | [8] | [10] | [20]
inactive: all other assays above

CC(C)c1cccc(C(C)C)c1NC(=O)NS(=O)(=O)c1cc(C(C)(C)O)co1
not listed: [5] | [7] | [17] | [18]
inactive: all other assays above

C=C(C)C(=O)OC(C)C
not listed: [11] | [12] | [20]
inactive: all other assays above

CCCCOCCOCCOCCOCCO
not listed: [5] | [10] | [11] | [12] | [13] | [19] | [20]
inactive: all other assays above

O=[N+]([O-])c1cccc(Cl)c1Cl
not listed: [5] | [10] | [19]
inactive: all other assays above

CCCCOC(O)CC (stereo not given)
not listed: [6] | [12] | [13]
inactive: all other assays above

CC(=O)N(O)CCCCCNC(=O)CCC(=O)N(O)CCCCCNC(=O)CCC(=O)N(O)CCCCCN
not listed: [6] | [12]
inactive: all other assays above
